# Data published in ChEMBL document CHEMBL1157539, “Thousands of chemical starting points for antimalarial lead identification” (Nature, 2010).
# Columns and labels:
# Format in all cases: functional
# [1] = tested on: Plasmodium falciparum; assay: GSK_TCMDC: Inhibition of Plasmodium falciparum 3D7 in whole red blood cells, using parasite LDH activity as an index of growth. Test compounds present at 2uM
# [2] = tested on: Plasmodium falciparum; assay: GSK_TCMDC: Inhibition of Plasmodium falciparum Dd2 in whole red blood cells, using parasite LDH activity as an index of growth. Test compounds present at 2uM
# [3] = tested on: HepG2; assay: GSK_TCMDC: Percent inhibition of human HepG2 cell line. Test compounds present at 10uM.
Compound,Inhibition [1] [%],Inhibition [2] [%],Inhibition [3] [%]
COc1ccc(-c2cccc(NC(=O)c3ccc(Cl)cc3)c2)cc1CN1CCNCC1.O=C(O)C(F)(F)F,96,22,52
CN(CC(=O)Nc1cc(C(F)(F)F)ccc1-n1cncn1)Cc1ccc2ccccc2c1,98,99,18
O=c1cc(NCCCNCc2[nH]c3cc(Cl)ccc3c2Cl)[nH]c2ccccc12,91,1,5
Cc1ccc(C(=O)N2CCN(Cc3nccs3)CC2)cc1,86,0,0
Cl.O=C(Nc1ccc(C2=NC3CCCCC3N2)cc1)Nc1ccc(C2=NC3CCCCC3N2)cc1 (stereo not drawn),88,76,7
O=C(O)C(F)(F)F.c1ccc2[nH]c(-c3ccc(-c4ccc(CN5CCCCC5)cc4)cc3)nc2c1,99,100,27
Cn1c(Nc2nnc(C3CC3)s2)nc2cc(Nc3ccnc(Nc4cccc(CS(C)(=O)=O)c4)n3)ccc21,97,83,0
Cc1cccc(C(=O)Nc2ccnc(N3CCC(N(C)Cc4ccccc4)CC3)c2)c1.O=C(O)C(F)(F)F,93,2,12
Cc1cc(N)c2cc(NC(=O)c3cc(C(F)(F)F)cc(C(F)(F)F)c3)ccc2n1.Cl,100,99,100
COc1nc2c(CCN3CCC(NCc4ccc5c(c4)NCCO5)CC3)c(Cl)cnc2cc1F.Cl,100,98,23
Br.CC1(C)NC(N)=NC(=N)N1OCCNCc1ccc(Cl)cc1,95,0,5
Oc1ccc(-c2cc(-c3ccc(O)cc3)nc(-c3ccccc3)n2)cc1,96,97,0
COc1cc2c(cc1C(F)(F)F)N(C(=O)Nc1cccc(-c3ccc(CN(C)C)cc3)c1)CC2,100,93,95
O=C(NOCCOc1ccccc1)c1ccccc1,98,0,0
O=C(/C=C/C=C/c1ccc(Cl)c(Cl)c1)NCCCCCN1CCCC2CCCCC21 (stereo not drawn),91,48,41
Cn1c(NC(=O)CCCCCNC(=O)c2ccc(O)c(-c3ccc(Cl)c(Cl)c3)c2)nc2ccccc21,100,55,0

Compound,Inhibition [1] [%],Inhibition [2] [%],Inhibition [3] [%]
CCOC(=O)c1ccc(NC(=O)N(Cc2ccc(-c3cccc(CN4CCNCC4)c3)cc2)C2CCN(Cc3ccccc3)CC2)cc1.O=C(O)C(F)(F)F,100,55,19
Cc1cccc2nc(-c3cccc(-c4ccc(NC(=O)C5CC(=O)Nc6ccccc65)cc4)c3)[nH]c12 (stereo not drawn),87,56,15
O=C(/C=C/c1ccc(Cl)c(Cl)c1)NCCCCCN1CCC(c2c[nH]c3ccccc23)CC1,99,7,33
CCc1c(CCNCCCCCCNC(C)(C)Cc2ccc3c(c2CC)OCO3)ccc(OC)c1OC.Cl,100,50,100
CC(C)COc1ccc(Cl)cc1Cc1nc(-c2nc3ccc(CN4CCCCC4)cc3[nH]2)co1.Cl,100,70,49
COc1ccc2nccc([C@@H](O)CN3CCC(NCc4cc5cccc(OCc6ccccc6)c5[nH]4)CC3)c2c1,100,40,13
CN1CCC(C(=O)Nc2ccc(-c3ccc(-c4nc5ccccc5[nH]4)cc3)cc2)CC1,100,94,28
COc1ccc(-c2cccc(CNC3CCN(C)CC3)c2)cc1S(=O)(=O)NCc1ccccc1.O=C(O)C(F)(F)F,90,22,18
COc1cc2nc(NCC3CCCCC3)nc(NCc3ccccc3)c2cc1OC,100,100,18
O=C(c1ccco1)N1CCN(c2ccc([N+](=O)[O-])c(NC3CC3)c2)CC1,100,99,0
O=CO.c1ccc(CCNc2ccnc(Nc3ccc4cn[nH]c4c3)n2)cc1,100,100,54
O=c1cc(-c2ccc3ccccc3c2)[nH]c2ccccc12,81,44,25
Fc1ccc(-c2csc3ncnc(Cl)c23)cc1,94,95,3
CN(C)c1ccnc2ccc(NC(=O)Nc3ccnc4ccccc34)cc12,100,99,15
Cc1cc(F)ccc1-c1nc(NCCCNCCc2ccccc2)nc2c1ccc(=O)n2-c1c(F)cccc1F.O=C(O)C(F)(F)F,100,100,36
